Screening results (PubChem BioAssay)
Myeloid diff MLP = myeloid differentiation induction; ER-HoxA9 myeloid progenitors, lysozyme-GFP differentiation, flow cytometry; calls only at 10 µM; 360,000 compounds, 1% hits;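 active means normalized GFP-positive differentiation at or above the plate's own cutoff, the solvent-only control mean plus 3 SD; inconclusive means no clear call, values can overlap the other calls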;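 further: cells exposed to compound for four days before flow analysis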
Granule exo inh = lytic granule exocytosis inhibition; 360,000 compounds, 0.66% hits; AID 651702; TALL-104 LAMP-1 surface exposure, flow cytometry; cells stimulated with thapsigargin and PMA; inhibition, % at 10 µM;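 active means inhibition above about 55%, limit read from the data; inconclusive means no clear call, values can overlap the other calls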
ABCB6 inh 2 = blocks the human ABCB6 transporter. Q9NP58. K562-ABCB6 porphyrin accumulation, flow cytometry, 1 h; hits give low values. fluorescence ratio to DMSO, % at 10 µM. 360,000 compounds, 0.19% hits. AID 602162;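 active means fluorescence ratio to DMSO below 75%, the collection mean minus 3 SD; inconclusive means too few cells collected in the well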;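 further: signal is porphyrin accumulated inside mitochondria; 100% equals median channel fluorescence of DMSO control wells; lower ratio means ABCB6 inhibition with less porphyrin fluorescence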
Target sequence (Q9NP58 whole entry, looked up): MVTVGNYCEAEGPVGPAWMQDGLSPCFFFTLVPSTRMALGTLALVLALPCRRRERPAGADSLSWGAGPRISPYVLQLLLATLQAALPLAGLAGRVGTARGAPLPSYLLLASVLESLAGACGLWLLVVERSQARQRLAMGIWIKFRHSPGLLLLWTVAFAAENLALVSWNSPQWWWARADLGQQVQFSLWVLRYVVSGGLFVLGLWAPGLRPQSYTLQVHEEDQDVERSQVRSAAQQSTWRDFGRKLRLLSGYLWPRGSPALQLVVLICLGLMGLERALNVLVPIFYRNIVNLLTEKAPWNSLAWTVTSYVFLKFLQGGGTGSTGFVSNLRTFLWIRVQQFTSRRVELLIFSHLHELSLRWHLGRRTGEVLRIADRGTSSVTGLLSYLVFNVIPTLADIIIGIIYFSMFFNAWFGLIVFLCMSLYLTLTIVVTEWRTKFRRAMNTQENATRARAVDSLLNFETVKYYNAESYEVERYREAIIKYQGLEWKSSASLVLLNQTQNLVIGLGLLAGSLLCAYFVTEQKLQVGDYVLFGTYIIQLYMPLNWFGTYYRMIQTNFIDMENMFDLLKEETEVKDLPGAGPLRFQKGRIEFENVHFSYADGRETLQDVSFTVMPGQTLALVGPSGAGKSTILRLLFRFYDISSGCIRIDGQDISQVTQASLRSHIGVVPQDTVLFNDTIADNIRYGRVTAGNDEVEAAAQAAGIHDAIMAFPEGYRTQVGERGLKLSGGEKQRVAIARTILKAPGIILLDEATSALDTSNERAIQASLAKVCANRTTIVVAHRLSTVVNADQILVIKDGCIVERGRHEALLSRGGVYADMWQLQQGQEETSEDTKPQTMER
Myeloid diff CP1 = compounds promoting myeloid differentiation; ER-HoxA9 myeloid progenitors, GFP/Mac1 double-positive flow; 2,300 compounds, 2% hits; shares compounds with Myeloid diff MLP; calls only;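 active means share of green or green-and-red cells above 9 and 9% in run 1 or 4 and 3% in run 2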
GFP autofluor = counter-screen for myeloid differentiation promoters: compound fluorescence. shares compounds with Myeloid diff MLP. ER-HoxA9 myeloid progenitors, no estrogen, GFP autofluorescence flow cytometry; vehicle wells 0%, positive control 100%. fluorescence response, % (concentration not given with the values). 2,300 compounds, 7.4% hits. AID 651707;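 active means over 5% cells positive for green fluorescent reporter, or over 2% positive for both it and APC stain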;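 further: range taken on the double positive population between DMSO and positive control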
* hit, by the source's call; i = inactive; ? = inconclusive; / = no result given; + = active, no number. Most compounds without a hit are left out; they make up all but 1.8% or so of the library.

SMILES	Myeloid diff MLP	Granule exo inh	ABCB6 inh 2	Myeloid diff CP1	GFP autofluor
Cn1ccc2c(-c3cccc(C=O)c3)cc3c(c21)C1CCC3O1 (stereo unspecified)	i	1	106	/	/
O=C(COC(=O)c1cc(S(=O)(=O)N2CCOCC2)ccc1F)Nc1ccccc1C(F)(F)F	i	-3	101	/	/
Cc1nn(C)c(C(=O)N2CCOCC2)c1Cl	i	-5	90	/	/
C[C@@H]1CN([C@@H](C)CO)C(=O)c2cc(Br)cnc2O[C@H]1CN(C)C(=O)Nc1ccc(F)cc1	i	-5	103	/	/
COc1ccc(NC(=O)/C(C#N)=C\c2ccc(Br)o2)cc1	i	-3	101	/	/
CCn1c(C)cc(/C=C2/SC(=S)NC2=O)c1C	i	-4	98	/	/
CC1(C(=O)Nc2ccc3[nH]ncc3c2)CCN1C(=O)CCc1ccccc1 (stereo unspecified)	i	4	96	/	/
CC(C)CNC(=O)c1cccc(NC(=O)Cc2ccc(Cl)cc2)c1	i	3	100	/	/
Cc1ccc(NC(=O)COC(=O)CCC(=O)c2cccs2)cc1	i	-4	103	/	/
CCC(C)Sc1ccc([C@@H]2[C@@H]3C(=O)N(C)C(=O)[C@@H]3[C@]3(C(=O)OC)CCCCN23)cc1 (stereo partly specified)	i	-6	105	/	/
O=C(CNC(=O)c1ccc2c(c1)OCO2)N/N=C/c1cccc([N+](=O)[O-])c1	i	-2	105	/	/
COc1cccc2sc(=NC(=O)CS(=O)(=O)c3ccccc3)n(C)c12	i	-2	96	/	/
Cc1ccc(OC(=O)N(C)C[C@@H]2OCc3cn(nn3)CCCC(=O)N([C@H](C)CO)C[C@H]2C)cc1	i	1	96	/	/
CC(C)(C)S(=O)N1Cc2cc(C(=O)O)nc(-c3cccc(-c4cc5ccccc5o4)c3)c2[C@H]1CCO (stereo partly specified)	i	-2	106	/	/
COc1ccc(NS(=O)(=O)c2ccc3oc(SC4CCOC4=O)nc3c2)cc1 (stereo unspecified)	i	1	94	i	0
O=C(Nc1ccc2nc(C3CC3)n(Cc3ccc(F)cc3)c(=O)c2c1)c1ccco1	+	10	98	i	0
COc1cc(C(=O)OCC(=O)N2CCNC2=O)cc(Cl)c1OC	i	-1	96	/	/
CC1=CC(=C(C#N)C#N)c2ccccc2N1C	i	-1	111	i	2
O=C(CCc1nnc(Cc2c[nH]c3ccccc23)o1)NC1CCCC1	i	-3	103	/	/
CC1CCCCC12NC(=O)N(CC(=O)NCC(=O)Nc1ccc(F)c(F)c1F)C2=O (stereo unspecified)	i	0	96	/	/
CC1CCN(C(=O)COC(=O)c2ccccc2NCCO)CC1	i	-5	95	/	/
CC1(C(=O)NCc2ccc(C(F)(F)F)cc2)CCN1C1Cc2ccccc2C1 (stereo unspecified)	i	-2	96	/	/
CCOc1ccc(N(C)c2ccc(/C=C3/SC(=S)NC3=O)cc2)cc1	i	7	350	/	/
COc1ccc(NC(=O)CSc2nnnn2-c2ccc(F)cc2)cc1	i	9	97	/	/
Cc1ccc(OCCn2c(C)nc3ccccc32)cc1	i	-15	99	i	0
SMILES	Myeloid diff MLP	Granule exo inh	ABCB6 inh 2	Myeloid diff CP1	GFP autofluor
CCCSc1nc(N2CCOCC2)c2c(c1C#N)CCCC2	i	5	91	/	/
CC1=CC(C)(C(Cl)(Cl)Cl)C(C)=CC1=NO (stereo unspecified)	i	6	99	/	/
COCCNC(=O)C1CCCN(Cc2ccc(-c3ccccc3)cc2)CC1 (stereo unspecified)	i	-6	95	/	/
CCOc1ccc(S(=O)(=O)c2cn(C)c3cc(OC)c(OC)cc3c2=O)cc1	i	8	99	/	/
c1ccc(Cc2noc(CN3CCN(CCOc4ccccc4)CC3)n2)cc1	i	-5	104	/	/
CC(C)C1O/C(=N/C(=O)Nc2ccc(Cl)c(Cl)c2)NC1=O (stereo unspecified)	i	4	99	i	0
O=S(=O)(c1ccccc1)c1nc(-c2ccco2)oc1NCc1cccnc1	+	2	98	i	0
NC(c1csc(Nc2ccc(C(=O)NCCO)cc2)n1)C1CCCCC1 (stereo unspecified)	i	4	91	/	/
Cc1ccc(-n2c(=O)c3sccc3n(CC(=O)NCc3ccco3)c2=O)cc1	i	0	95	/	/
CCNc1nc(SCC(N)=O)nc2sc3c(c12)CCN(C)C3	i	3	109	i	0
C[C@@H]1CCCCO[C@H](CN(C)C(=O)C2CCCCC2)[C@@H](C)CN([C@H](C)CO)C(=O)c2cc(N(C)C)ccc2O1	i	0	103	i	0
Cc1ccc(O)c(NC(=O)CSc2ccc(Cl)cc2)c1	i	-2	95	i	0
CC(=O)NC1CC2CCCC(C1)N2C(=O)Nc1c(C)cccc1C (stereo unspecified)	i	3	95	/	/
Cc1noc(/C=C/c2cccnc2)c1[N+](=O)[O-]	i	-11	106	/	/
O=C(NC1CCCc2ccccc21)c1ccc(Br)cc1 (stereo unspecified)	i	-4	99	/	/
COC(=O)c1cc(-c2c(-c3cc(OC)c(OC)c(OC)c3)noc2C)cc([N+](=O)[O-])c1	i	-4	88	i	0
CN(C)c1ccc(/C=[N+](\[O-])C(C)(C)/C=N/O)cc1	i	-1	99	/	/
COc1ccc(-c2nc(NC(=O)C3CC(=O)N(Cc4ccco4)C3)sc2C)cc1 (stereo unspecified)	i	-7	89	i	0
COc1ccccc1N(O)C1CC(=O)N(c2ccc(F)cc2)C1=O (stereo unspecified)	i	2	100	i	0
CCOC(=O)C1(C)CCN1C(=O)c1ccc(C(C)(C)C)cc1 (stereo unspecified)	i	17	99	/	/
CCc1ccccc1NC(=S)N(Cc1ccc(OC)cc1)CC1CCC(C(=O)O)CC1 (stereo unspecified)	i	-2	95	/	/
C=CCNC(=O)c1ccc(N(CC=C)S(C)(=O)=O)cc1	+	-2	94	i	0
COc1cc(/C=C2/SC(=NCc3ccccc3)N(Cc3ccccc3)C2=O)ccc1O	i	3	132	/	/
O=[N+]([O-])c1cc([N+](=O)[O-])c2nonc2c1Nc1ccccc1O	+	2	105	i	4
Cc1nc(COC(=O)c2ccc(CO)cc2)cs1	i	-3	91	/	/
SMILES	Myeloid diff MLP	Granule exo inh	ABCB6 inh 2	Myeloid diff CP1	GFP autofluor
CC(=O)c1c(NC(=O)c2ccccc2)[nH]c(-c2ccccc2)nc1=S	+	-3	114	i	4.9*
Cc1cccc(N2CCN(C3=NC(=O)C(Cc4ccccc4)S3)CC2)c1 (stereo unspecified)	i	-7	94	/	/
COc1cc(/C=C2\SC(=S)N(NC(=O)c3ccc(O)c(OC)c3)C2=O)ccc1O	i	20	249	i	28*
COC(=O)/C=C1/S/C(=N/NC(=O)c2ccc(OC)cc2)NC1=O	i	-9	99	/	/
COc1ccc(NC(=S)N2CCN(C(=O)C3CCCO3)CC2)c(OC)c1 (stereo unspecified)	i	0	103	/	/
CCC(C(=O)NC1CCCC1)N(Cc1cccs1)C(=O)Cn1nnc(-c2ccc(OC)c(OC)c2)n1 (stereo unspecified)	i	-1	96	/	/
COCc1c(C)cc(C)c(/C=N/O)c1C	i	4	95	i	2
